Structures are written as SMILES. In all, about 7,400 compounds went through this assay and about 4,100 (55%) were called active.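 The calls were made as follows: active = inhibition of yeast growth at or above a set limit in either of two repeat tests at 20 µM; inactive = the rest.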 So high a share suggests a set chosen from earlier hits. These entries were drawn from the full list.

The assay is described as follows: tim10-1 ts yeast growth inhibition, retested – single concentration, luminescence, S. cerevisiae, confirmation (AID 463213). Conditions: S. cerevisiae tim10-1 ts strain growth, BacTiter-Glo, 24 h; at 20 µM; hits give high values.
The term inhibition denotes the change of the read-out against control, counted positive when it falls. For the compound `Cc1nc2ccccn2c1P(=S)(N1CCCCC1)N1CCCCC1`, the inhibition was 38.4% (active).
Regarding `O=C1NC(=O)N(c2ccccc2)C(=O)/C1=C/c1ccc([N+](=O)[O-])s1`, the inhibition was 75.3% (active).
In the case of `COc1cccc(N2C(=O)NC(=O)/C(=C\c3ccc([N+](=O)[O-])s3)C2=O)c1`, the inhibition was 76.5% (active).
On to `N#CC1=C(N)Oc2c(c(=O)oc3ccccc23)C1c1ccccc1OC(=O)c1cccs1` (stereo not given), for which the inhibition was 22.8% (inactive).
In the case of `CCCCCn1c(=O)c(C(=O)Nc2c(C)n(C)n(-c3ccccc3)c2=O)c(O)c2ccccc21`, the inhibition is 6.15% (inactive).
